Whole data set: some 81,000 sequences, median “one-hybrid fitness for binding parS DNA” near -0.17, cut for the highest 2% near 0.51. Shown is part of a subset that was picked to be rich in the highest values.
B1: Caulobacter ParB omega fusion; a variant is named by its letters at X, in order, B8GW30 (parent)
chain: MESVVVGEPGMSEGRRGLGRGLSALLGEVDAAPAQAPGEQLGGSREAPIEILQRNPDQPRRTFREEDLEDLSNSIREKGVLQPILVRPSPDTAGEYQIVAGERAWRAAQRAGLKTVPIMVRELDDLAVLEIGIIENVQRADLNVLEEALSYKVLMEKFERTQENIAQTIGKSXSHVANXMRLLXLPDEVQSYLVSGELTAXHARAIAAAADPVALAKQIIEGGLSVRETEALARKAPNLSAGKSKGGRPPRVKDTDTQALESDLSSVLGLDVSIDHRGSTGTLTITYATLEQLDDLCNRLTRGI

Variants of: B1
Assay: one-hybrid fitness for binding parS DNA (scaled: cognate 1, non-cognate 0); higher = stronger binding
Conditions: with parS DNA site
In short: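 Values were rescaled so that cognate is 1 and non-cognate is 0. Each is a fitness, the log change in a variant's read ratio to wild type from Illumina reads of plasmids before and after selection, with three replicate libraries pooled and variants under 10 reads dropped. Selection of the Caulobacter ParB libraries, four specificity codons randomised, used E. coli USO with a HIS3 reporter, site 19 bp from the promoter, on M9-minus-histidine with 0.1 mM IPTG and 5 mM 3-AT for 48 hours at 37°C.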

Variant	one-hybrid fitness for binding parS DNA
RHVC	0.773
RHKC	0.858
RHKQ	≤ 0.2
RHKM	0.358
SHAT	≤ 0.2
DRYP	≤ 0.2
IQCS	≤ 0.2
TYDM	≤ 0.2
RGKD	≤ 0.2
RGVT	0.33
RGKT	0.712
RGKY	0.436
RGVP	≤ 0.2
RGKN	0.369
RGKS	0.927
RGVS	0.516
RGVN	≤ 0.2
LSNY	≤ 0.2
WVRY	≤ 0.2
MIPI	≤ 0.2
GELY	≤ 0.2
GYSK	≤ 0.2
QACE	≤ 0.2
NCKN	≤ 0.2
VNAS	≤ 0.2
NRVA	≤ 0.2

Variant	one-hybrid fitness for binding parS DNA
DRKA	≤ 0.2
RRVA	0.78
RRKA	0.532
NRKA	≤ 0.2
YMAC	≤ 0.2
EHCS	≤ 0.2
RYQC	0.898
RYSF	≤ 0.2
RYHR	≤ 0.2
RYHY	0.423
RYSC	0.929
RYSK	≤ 0.2
RYLC	0.955
RYLK	≤ 0.2
RYQN	0.318
RYQP	≤ 0.2
RYHC	0.949
RYLR	≤ 0.2
SLCV	≤ 0.2
CHLH	≤ 0.2
CAHG	≤ 0.2
MLWF	0.204
KWCS	≤ 0.2
VPGF	≤ 0.2
PGPY	≤ 0.2
ELLG	≤ 0.2

Variant	one-hybrid fitness for binding parS DNA
NRNN	≤ 0.2
TSHR	≤ 0.2
SYEV	≤ 0.2
RYYC	0.975
RYRC	0.798
RYCR	≤ 0.2
RYYR	≤ 0.2
RYCF	≤ 0.2
RYYQ	≤ 0.2
RYWR	≤ 0.2
RYCC	0.903
RYRK	≤ 0.2
RYWF	0.258
RYRM	0.328
RYWC	0.887
QPAG	≤ 0.2
WKQT	≤ 0.2
SDLQ	≤ 0.2
CPED	≤ 0.2
GWLY	≤ 0.2
RYGC	0.914
RYGH	≤ 0.2
RYGP	≤ 0.2
DNPV	≤ 0.2
NFYG	≤ 0.2
RFYG	0.899

Variant	one-hybrid fitness for binding parS DNA
RFHG	0.974
RFRG	0.992
NFRG	≤ 0.2
DFRG	≤ 0.2
SFCG	≤ 0.2
NFCG	≤ 0.2
DFYG	≤ 0.2
NFHG	≤ 0.2
RFCG	0.895
DFHG	≤ 0.2
QYLK	≤ 0.2
ALTP	≤ 0.2
ELKN	≤ 0.2
VNHC	≤ 0.2
DHWC	≤ 0.2
FRFT	≤ 0.2
TDKR	≤ 0.2
FTYC	≤ 0.2
QQPP	≤ 0.2
WLFI	≤ 0.2
AEPL	≤ 0.2
RFLG	0.891
RFGD	≤ 0.2
NFGG	≤ 0.2
RFGG	0.918
DFLG	≤ 0.2

Variant	one-hybrid fitness for binding parS DNA
RFLH	0.217
QKFT	≤ 0.2
TIPM	≤ 0.2
RRAA	0.724
NRAA	≤ 0.2
DRAA	≤ 0.2
DRFA	≤ 0.2
NRFA	≤ 0.2
RRFA	0.806
RAFI	≤ 0.2
DPVD	≤ 0.2
RHVG	0.847
RHKG	0.879
RHVH	≤ 0.2
RHKH	0.248
RHVP	≤ 0.2
RHKD	≤ 0.2
QEEC	≤ 0.2
PYTA	≤ 0.2
QTGF	≤ 0.2
RWHH	≤ 0.2
RWNN	0.355
RWHG	0.754
RWRG	0.881
RWLF	≤ 0.2
RWNP	≤ 0.2

Variant	one-hybrid fitness for binding parS DNA
RWLG	0.685
RWRQ	≤ 0.2
RWHP	≤ 0.2
RWLY	0.266
RWRY	0.494
RWNG	0.797
DKAC	≤ 0.2
PMRT	≤ 0.2
CRCT	≤ 0.2
TSLF	≤ 0.2
MEYL	≤ 0.2
QCLV	≤ 0.2
EWYS	≤ 0.2
RWIF	≤ 0.2
RWGM	≤ 0.2
RWGF	≤ 0.2
RWPG	0.406
RWYM	≤ 0.2
RWYF	≤ 0.2
RWSG	0.769
RWYG	0.714
RWSQ	≤ 0.2
RWIG	0.569
RWSR	≤ 0.2
RWGG	0.63

Source: a collection of fitness landscapes (doi:10.1016/j.celrep.2020.107928)
